# Test results published in PubChem BioAssay (EPA / NIEHS).
# Several values for one entry are separate records, joined by “and”; a condition that tells them apart may be missing. Identical values can stand only once. A structure can be active in one record and inactive in another. Activity calls are given as the source filed them. How the source made its calls: active means hit-call score of the fitted dose curve at least 0.9, where 1 is the maximum; inactive means score below 0.9.
# Columns and labels:
# Conditions in all cases: primary human HUVEC with PBMC; actives raise or lower the signal
# [1] = BSK_LPS_PGE2: BioMAP Diversity Plus: LPS Assay for Prostaglandin E2 (PGE2) Biomarker Activity (AID 2283082);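 on AC50: secreted prostaglandin E2 measured by ELISA in LPS-stimulated co-culture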
# In short: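 HUVEC plus PBMC co-culture stimulated with LPS; secreted PGE2 quantified by ELISA 24 h after chemical dosing. Activity fitted bidirectionally against DMSO as negative control and baseline; parallel SRB total-protein staining served as cytotoxicity check.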
# [2] = read-out: Macrophage colony-stimulating factor (MCSF), CSF1 (gene 1435); assay: BSK_LPS_MCSF: BioMAP Diversity Plus: LPS Assay for Macrophage colony-stimulating factor (MCSF) Biomarker Activity (AID 2283083)
# In short: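 Compound is added to a human vascular primary co-culture of umbilical vein endothelium and blood mononuclear cells. After 24 h, M-CSF is quantified by ELISA. Signal changes are fitted in both directions against DMSO.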
# [3] = read-out: Tissue Factor, F3 (gene 2152); assay: BSK_LPS_TissueFactor: BioMAP Diversity Plus: LPS Assay for Tissue Factor Biomarker Activity (AID 2283084)
# In short: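 In this co-culture system of umbilical vein endothelium with PBMC, stimulated with LPS, cell-surface CD142 is detected by ELISA at 24 h. Endpoint values derive from bidirectional fitting, DMSO serving as baseline.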
# [4] = read-out: Tumor necrosis factor (Homo sapiens) (UniProt P01375); assay: BSK_LPS_TNFa: BioMAP Diversity Plus: LPS Assay for Tumour Necrosis Factor alpha (TNFa) Biomarker Activity (AID 2283085)
# In short: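 Human umbilical vein endothelial cells co-cultured with PBMC were exposed to test chemical and TNFa measured by ELISA 24 h after dosing. Bidirectional curve fitting was done relative to DMSO as negative control and baseline.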
# [5] = read-out: Vascular cell adhesion molecule 1 (VCAM1), VCAM1 (gene 7412); assay: BSK_LPS_VCAM1: BioMAP Diversity Plus: LPS Assay for Vascular cell adhesion molecule 1 (VCAM1) Biomarker Activity (AID 2283086)
# In short: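 Human umbilical vein endothelial cells co-cultured with peripheral blood mononuclear cells under LPS stimulation were exposed to test chemical for 24 h. VCAM-1 levels were then measured by ELISA, with bidirectional curve fitting relative to DMSO as negative control and baseline.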
# CD40, CD40 (gene 958) = assay: BSK_SAg_CD40: BioMAP Diversity Plus: SAg Assay for CD40 Biomarker Activity (AID 2283088)
# In short: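 Fluorescence ELISA read-out of CD40 from umbilical vein endothelium plus peripheral blood mononuclear cells, sampled 24 h after dosing. Values come from bidirectional curve fitting with DMSO as baseline.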
# CD69, CD69 (gene 969) = assay: BSK_SAg_CD69: BioMAP Diversity Plus: SAg Assay for CD69 Biomarker Activity (AID 2283089);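 on AC50: cell surface CD69 protein quantified by ELISA with fluorescence detection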
# In short: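 HUVEC co-cultured with PBMC were dosed with chemical, and CD69 was measured by ELISA with fluorescence read-out 24 h later. Bidirectional curve fitting used DMSO as negative control and activity baseline.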
# [6] = read-out: Monocyte Chemoattractant Protein-1 (MCP1), CCL2 (gene 6347); assay: BSK_SAg_MCP1: BioMAP Diversity Plus: SAg Assay for Monocyte Chemoattractant Protein-1 (MCP1) Biomarker Activity (AID 2283090)
# In short: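 MCP-1 levels in the endothelial–PBMC SAg co-culture were quantified by ELISA at 24 h post-dosing; both increases and decreases versus DMSO scored. Cytotoxicity monitored by SRB total protein in parallel cultures.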
# [7] = read-out: E-selectin (Homo sapiens) (UniProt P16581); assay: BSK_SAg_Eselectin: BioMAP Diversity Plus: SAg Assay for Eselectin Biomarker Activity (AID 2283091)
# In short: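 Primary human endothelial cells and peripheral blood mononuclear cells were co-cultured and exposed to chemical for 24 hours. E-selectin levels were then quantified by ELISA, with bidirectional curve fitting normalised to DMSO controls.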
# CD38, CD38 (gene 952) = assay: BSK_SAg_CD38: BioMAP Diversity Plus: SAg Assay for CD38 Biomarker Activity (AID 2283087)
# In short: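 Fluorescence ELISA of cell-surface CD38 served as the read-out, with either increase or decrease fitted against DMSO controls. Cells were a human umbilical vein endothelium plus PBMC co-culture under SEB/TSST-1 stimulation, measured 24 h after dosing.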
# E-selectin (Homo sapiens), sequence (P16581 whole entry, looked up): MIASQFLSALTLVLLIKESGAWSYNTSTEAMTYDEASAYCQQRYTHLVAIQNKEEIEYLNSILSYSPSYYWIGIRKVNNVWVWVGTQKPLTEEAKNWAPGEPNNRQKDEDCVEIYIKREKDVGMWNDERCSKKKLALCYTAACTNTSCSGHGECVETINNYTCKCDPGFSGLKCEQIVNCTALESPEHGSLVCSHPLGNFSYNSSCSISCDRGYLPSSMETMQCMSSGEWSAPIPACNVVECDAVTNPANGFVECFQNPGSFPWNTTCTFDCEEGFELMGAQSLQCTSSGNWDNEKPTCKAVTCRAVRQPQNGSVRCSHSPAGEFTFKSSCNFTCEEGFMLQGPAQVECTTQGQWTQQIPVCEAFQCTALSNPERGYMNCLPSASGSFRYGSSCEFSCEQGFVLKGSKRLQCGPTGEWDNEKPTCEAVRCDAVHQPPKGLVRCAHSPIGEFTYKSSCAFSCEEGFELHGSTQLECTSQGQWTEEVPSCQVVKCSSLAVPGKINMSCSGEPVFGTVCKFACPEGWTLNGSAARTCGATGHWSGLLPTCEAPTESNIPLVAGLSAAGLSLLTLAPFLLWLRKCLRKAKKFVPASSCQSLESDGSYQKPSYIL
# Tumor necrosis factor (Homo sapiens), sequence (P01375 whole entry, looked up): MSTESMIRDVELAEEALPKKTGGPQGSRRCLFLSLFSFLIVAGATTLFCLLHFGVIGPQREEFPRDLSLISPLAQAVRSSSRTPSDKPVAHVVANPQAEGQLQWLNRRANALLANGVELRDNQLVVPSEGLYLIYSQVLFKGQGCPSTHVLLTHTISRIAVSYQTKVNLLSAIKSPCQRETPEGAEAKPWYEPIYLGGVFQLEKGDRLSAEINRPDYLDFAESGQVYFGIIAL
smiles,measurement,setting,value
Oc1cc2ccccc2cc1O,outcome,[1],inactive
same,outcome,[2],inactive
same,outcome,[3],inactive
same,outcome,[4],inactive
same,outcome,[5],inactive
same,outcome,"CD40, CD40 (gene 958)",inactive
same,outcome,"CD69, CD69 (gene 969)",inactive
same,outcome,[6],inactive
same,outcome,[7],inactive
CN(CCO)S(=O)(=O)C(F)(F)C(F)(F)C(F)(F)C(F)(F)C(F)(F)C(F)(F)C(F)(F)C(F)(F)F,outcome,[1],inactive
same,outcome,[2],inactive
same,outcome,[3],inactive
same,outcome,[4],inactive
same,outcome,[5],inactive
same,outcome,"CD38, CD38 (gene 952)",inactive
same,outcome,"CD40, CD40 (gene 958)",inactive
same,outcome,"CD69, CD69 (gene 969)",inactive
same,outcome,[7],inactive
N=C(N)c1ccc(OCCCCCOc2ccc(C(=N)N)cc2)cc1,outcome,[1],inactive
same,AC50,[2],13.5 µM (active)
same,outcome,[3],inactive
same,outcome,[4],inactive
same,outcome,[5],inactive
same,outcome,"CD38, CD38 (gene 952)",inactive
same,outcome,"CD40, CD40 (gene 958)",inactive
same,AC50,"CD69, CD69 (gene 969)",1.21 µM (active)
same,outcome,[7],inactive
CCCCC=O,outcome,[1],inactive
same,outcome,[2],inactive
same,outcome,[3],inactive
same,outcome,[4],inactive
same,outcome,[5],inactive
same,outcome,"CD38, CD38 (gene 952)",inactive
same,outcome,"CD40, CD40 (gene 958)",inactive
same,outcome,[7],inactive
Oc1ccc(Cc2ccccc2O)cc1,AC50,[1],1.77 µM (active) and 3.97 µM (active)
same,outcome,[2],inactive
same,outcome,[3],inactive
same,outcome,[4],inactive
same,outcome,[5],inactive
same,outcome,"CD38, CD38 (gene 952)",inactive
same,outcome,"CD40, CD40 (gene 958)",inactive
same,outcome,[6],inactive
same,outcome,[7],inactive
O=P(O)(O)CCC(F)(F)C(F)(F)C(F)(F)C(F)(F)C(F)(F)C(F)(F)F,outcome,[1],inactive
same,outcome,[2],inactive
same,AC50,[3],5.95 µM (active)
same,outcome,[3],inactive
same,outcome,[4],inactive
same,outcome,[5],inactive
same,outcome,"CD40, CD40 (gene 958)",inactive
same,outcome,[7],inactive
COc1cc(OC)nc(NC(=O)NS(=O)(=O)Nc2ccccc2C(=O)N(C)C)n1,outcome,[1],inactive
same,outcome,[2],inactive
same,outcome,[3],inactive
same,outcome,[4],inactive
same,outcome,[5],inactive
same,outcome,"CD38, CD38 (gene 952)",inactive
same,outcome,"CD40, CD40 (gene 958)",inactive
same,outcome,"CD69, CD69 (gene 969)",inactive
same,outcome,[7],inactive
O=C(NCc1ncc(C(F)(F)F)cc1Cl)c1c(Cl)cccc1Cl,outcome,[1],inactive
same,outcome,[2],inactive
same,outcome,[3],inactive
same,outcome,[4],inactive
same,outcome,[5],inactive
same,outcome,"CD38, CD38 (gene 952)",inactive
same,outcome,"CD40, CD40 (gene 958)",inactive
same,outcome,[7],inactive
CCCCCCCCCCCCCCCCCC[N+](C)(C)Cc1ccccc1,outcome,[1],inactive
same,AC50,[2],2.73 µM (active)
same,AC50,[3],2.69 µM (active)
same,AC50,[4],3.58 µM (active)
same,AC50,[5],3.09 µM (active)
same,AC50,"CD38, CD38 (gene 952)",2.73 µM (active)
same,AC50,"CD40, CD40 (gene 958)",2.74 µM (active)
same,AC50,[6],3.01 µM (active)
same,AC50,[7],4.86 µM (active)
CCCCCCCCCCCC,AC50,[1],12.9 µM (active) and 14 µM (active)
same,outcome,[2],inactive
same,AC50,[3],16.7 µM (active)
same,outcome,[3],inactive
same,AC50,[4],28.7 µM (active) and 20.7 µM (active)
same,AC50,[5],33 µM (active) and 31 µM (active)
same,outcome,"CD38, CD38 (gene 952)",inactive
same,outcome,"CD40, CD40 (gene 958)",inactive
same,outcome,[7],inactive
CN(Cc1cnc2nc(N)nc(N)c2n1)c1ccc(C(=O)N[C@@H](CCC(=O)O)C(=O)O)cc1,outcome,[1],inactive
same,outcome,[2],inactive
same,outcome,[3],inactive
same,outcome,[4],inactive
same,outcome,[5],inactive
same,outcome,"CD40, CD40 (gene 958)",inactive
same,outcome,"CD69, CD69 (gene 969)",inactive
same,outcome,[6],inactive
same,outcome,[7],inactive
Oc1c(Cl)cc(Cl)cc1Sc1cc(Cl)cc(Cl)c1O,AC50,[1],20 µM (active)
same,outcome,[1],inactive
same,AC50,[2],26.3 µM (active)
same,AC50,[3],34 µM (active) and 33.6 µM (active)
same,AC50,[4],29.9 µM (active) and 30 µM (active)
same,AC50,[5],32.9 µM (active) and 30.9 µM (active)
same,AC50,"CD40, CD40 (gene 958)",13.8 µM (active) and 9.99 µM (active)
same,AC50,[7],8.08 µM (active) and 7.11 µM (active)
OCC(F)(F)C(F)(F)C(F)(F)C(F)(F)C(F)(F)C(F)(F)C(F)(F)C(F)(F)C(F)(F)C(F)(F)C(F)(F)F,AC50,[1],42.7 nM (active) and 227 nM (active)
same,AC50,[2],0.417 µM (active)
same,outcome,[2],inactive
same,outcome,[3],inactive
same,AC50,[4],1.01 µM (active)
same,outcome,[4],inactive
same,outcome,[5],inactive
same,outcome,"CD40, CD40 (gene 958)",inactive
same,outcome,"CD69, CD69 (gene 969)",inactive
same,outcome,[7],inactive
